Here are results for 93 compounds from PubChem BioAssay AID1578 (Sanford-Burnham Center for Chemical Genomics, 2009).

One may read the inhibition as the change of the read-out against control, counted positive when it falls.

Structures are written as SMILES. Where “and” joins values, the source holds several entries; their conditions need not be identical. Equal entries are not always repeated. The campaign covered roughly 290,000 compounds. About 3,000 (1%) were called active. The sample holds actives, similar compounds and a random draw of the others, so the mix is not that of the screen. Unmarked numbers belong to inactive results. No stated cut-off is given here; in the data, active means inhibition mostly above about 36% (no sharp cut-off); inactive means mostly below about 34%.

The test is described as follows: NOD1 signaling inhibitors, primary screen, cell-based, luminescence, uHTS (AID 1578).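 Further: HEK-293T reporter cells stimulated with the NOD1 agonist gamma-tri-DAP.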 Particulars: NOD1-driven NF-kB luciferase reporter cells, at 4 µM, active compounds read high.
Regarding `COc1ccc(CC(=O)Nc2ncc([N+](=O)[O-])s2)cc1OC`, the inhibition is -65%. The value for `Cn1nc([N+](=O)[O-])c(C(C#N)c2ccccn2)c(Cl)c1=O` (stereo not drawn) was -21.4%; that for `COc1ccc(C(=O)NCCCc2nc3ccccc3n2Cc2cc(C)ccc2C)cc1OC` was -28.5%; that for `COc1cc(O)c(C(=O)/C=C/c2ccccc2)c(OC)c1` was 1.3%. On to `COc1ccc(C(=O)N/C(=C\c2cccs2)C(=O)N2CCN(C)CC2)cc1OC`, for which the inhibition is -14.2%. With `CCOc1ccccc1NC(=O)c1cc(C(=O)c2cc(OC)ccc2O)coc1=N`, the inhibition is -9.3%.

For the compound `Cc1ccc(C)c(NC(=O)CCN2CCCCC2)c1`, the inhibition is -14.7%. The value for `Cc1ccc(NC(=O)CCC(=O)OCC(=O)c2ccc(Oc3ccc([N+](=O)[O-])cc3)cc2)cc1C` was -7%. For `O=c1cc(-c2ccc3c(c2)OCO3)oc2ccccc12` the value was -38.2%; for `O=C(N=C1SC2CS(=O)(=O)CC2N1c1ccc(OC(F)(F)F)cc1)C1CC1` (stereo not drawn), -27.3%; for `Cc1ccccc1C1C(C#N)=C(N)N(N(C)C)C2=C1C(=O)CC(C)(C)C2` (stereo not drawn), -10.1%.

In the case of `CCN(CC)S(=O)(=O)c1ccc(Cl)c(NC(=O)COC(=O)c2ccc(O)cc2)c1`, the inhibition was 21.8%. As to `CCNCc1cc(Cl)cc(OC)c1OC(C)C`, the inhibition was 17.6%. `COc1cc(/C=N/NC(=O)c2ccc(CSc3nc4ccccc4[nH]3)cc2)ccc1O`: the inhibition was -22.3%.

As for `O=C(Nc1nncs1)c1cccc(S(=O)(=O)N2CCc3ccccc32)c1`, the inhibition was -12.7%.

`O=C(C/C=N\OCc1ccc(Cl)cc1Cl)Nc1ccccc1`: the inhibition was -17%. The value for `COc1cccc(/C=N/NC(=O)CSc2cccc3cccnc23)c1` was 33.4% (active). For `Cc1cc(C(=O)CSc2nc(N)cc(=O)[nH]2)c(C)n1-c1ccc(OC(F)F)cc1`, the inhibition was 45.3% (active). Consider `COc1ccc(NC(=S)NC(NC(=O)C(C)C)C(Cl)(Cl)Cl)c([N+](=O)[O-])c1` (stereo not drawn), for which the inhibition was 11.7%.

Consider `COc1ccc2nc(SCC(=O)Nc3nccs3)[nH]c2c1`, for which the inhibition is -39.1%. For the compound `O=C(Cc1cccs1)Nc1nc2c(ccc3ccccc32)s1`, the inhibition was 35.8% (active). The value for `Cc1cc2c(c(=O)n1Cc1cccnc1)C(c1cccs1)C(C#N)=C(N)O2` (stereo not drawn) was 7%; that for `Cc1cccc(NC(=S)/N=C(\N)Nc2nc(C)c3cc(C)ccc3n2)c1` was 23.1%; that for `O=C(Nc1cc(Sc2ccccn2)cc([N+](=O)[O-])c1)c1ccc(Cl)cc1` was 74.1% (active). Regarding `CCCCNC(=O)N1CCN(c2ccccc2OC)CC1`, the inhibition was -17.5%. Regarding `CC1C(=O)N(Cc2ccc(F)cc2)c2ccccc2N1C(=O)c1c(F)cccc1F` (stereo not drawn), the inhibition is 43.5% (active). As to `O=C1c2ccccc2-c2c1cccc2C(=O)N1CCCCCC1`, the inhibition is 0.4%.

For `COc1ccc(-c2nc3ccccc3c(=O)n2NC(=O)Cc2ccccc2)cc1`, the inhibition is -18.8%. On to `COC(=O)c1cccc(NC(=O)NC(=O)c2ccc(Cl)cc2)c1`, for which the inhibition is 11.7%. For `Nc1nc(Nc2ccc(Cl)cc2)nc(NCCO)c1[N+](=O)[O-]` the value was 3%; for `O=C(CS(=O)(=O)c1cn(CC(=O)N2CCCC2)c2ccccc12)Nc1ccccc1`, -8.1%. For `Cc1ccc(CSc2nccc(-c3c(C)nc4ccccn34)n2)cc1` the value was 27%; for `CCn1c(SCC(=O)N/N=C(\C)c2ccncc2)nnc1-c1ccccc1`, 58.5% (active). For `Cc1cc([N+](=O)[O-])nn1CCCC(=O)Nc1ccc(Cl)cc1Cl` the value was -21%; for `O=C(CSc1nnc(C2CC2)n1CC1CCCO1)Nc1ccccc1Cl` (stereo not drawn), -9%; for `Cc1c(/C=C/C(=O)c2cccs2)cnn1C`, 20.7%. As to `O=C(NC1=C(NC2CCS(=O)(=O)C2)C(=O)c2ccccc2C1=O)c1ccccc1` (stereo not drawn), the inhibition is 104% (active). For `COc1ccc(C(=O)/C(C#N)=N/Nc2ccccc2[N+](=O)[O-])cc1` the value was 42.9%. The value for `Cc1nc2ccc(F)cc2cc1C(=O)Nc1ccc(Cl)c(Cl)c1` was -34%; that for `Cc1ccnc(NC(=O)c2ccc(Cl)cc2Cl)n1` was 14.3%; that for `C=CCNC(=S)N/N=C/c1ccc(-c2ccc(OC)cc2)o1` was 59.5% (active). The value for `COC(=O)c1ccc(NC(=O)CNC(=O)C2CCCCC2)cc1` was -20.7%; that for `Cc1cc(Cl)ccc1NC(=S)NC1CCCC1` was 24%. For the compound `COc1ccc(C(=O)/C=C/c2ccc(OCc3ccccc3)cc2)cc1CSCC(=O)O`, the inhibition was 0.4%. The value for `CN1CCC(OC(=O)c2ccco2)CC1` was -32.4%; that for `O=C(CN1CCCCC1)Nc1cccc(Oc2ccccc2)c1` was -5.2%. As for `CCCCC(=O)Nc1nc2c(s1)COc1ccccc1-2`, the inhibition was 62.4% (active). Turning to `Nc1nonc1-n1nnc(C(=O)N/N=C/c2ccccc2)c1CN1CCc2ccccc21`, the inhibition was -21.6%.

With `O=C(Nc1ccc(NC(=O)c2ccccc2Cl)cc1)c1cccnc1`, the inhibition is -48.1%. For the compound `CCn1ncc(Br)c1C(=O)NC1CCCCCCC1`, the inhibition is -9%. For `Cc1ccc(NC(=O)COc2ncnc3cc([N+](=O)[O-])ccc23)cc1S(=O)(=O)N1CCOCC1` the value was -14.7%; for `CCN1C(=O)/C(=C/N(C)c2ccccc2)OC1=S`, -15.3%; for `NNC(=O)c1csc(Cc2c(Cl)sc3ccc(Cl)cc23)n1`, 11.9%.

Turning to `Cc1ccc(/C(O)=C2\C(=O)C(=O)N(C)C2c2ccc(Br)cc2)cc1` (stereo not drawn), the inhibition is -22%. The value for `COc1ccc(-c2cn[nH]c2-c2ccc(OCc3ccc([N+](=O)[O-])cc3)cc2O)cc1` was 91.5% (active); that for `CNC(=O)c1ccccc1S(=O)c1ccccc1COC(C)=O` (stereo not drawn) was -5.2%.

With `O=C(CCC(=O)NCCCc1ccccc1)NCCCc1ccccc1`, the inhibition is 80.7% (active).

For the compound `O=C(N/N=C/C=C\c1ccccc1[N+](=O)[O-])c1ccncc1`, the inhibition was -7.4%. With `Cc1c(Cl)cccc1NC(=O)Nc1c(C)n(C)n(-c2ccccc2)c1=O`, the inhibition was -22.5%. With `Cc1cc2oc(=O)sc2cc1NS(=O)(=O)c1cccc2cccnc12`, the inhibition is -17.4%. For `O=C(NNC(=O)c1cc(Br)ccc1Cl)c1csc(N2CCOCC2)n1` the value was -14.6%.

In the case of `COc1cc(OC)cc(C(=O)OC/C(O)=C(\C#N)c2nc3ccccc3[nH]2)c1`, the inhibition was -0.4%. Take `O=C(Nc1ccccc1)C1(c2ccccc2)CC1(Cl)Cl` (stereo not drawn): the inhibition was -28.2%.

Consider `O=C(Nc1cccc(-c2cnc3ccccc3n2)c1)c1ccccc1`, for which the inhibition is -0.8%. The value for `CC(=O)NNC(=O)CCn1c2c(c3ccccc31)CCCC2` was -2%. The value for `Cc1nc2nc(-c3ccc(Cl)cc3)cn2nc1C` was -11.9%; that for `COCCn1nnnc1C(c1ccccn1)N1CCN(c2cc(Cl)ccc2C)CC1` (stereo not drawn) was -10.8%; that for `O=C(Nc1ccc(C(=O)N2CCCC2)cc1)c1ccc(F)cc1Cl` was -14%. Consider `O=C1NCCc2c1[nH]c1ccccc21`, for which the inhibition was 10.2% and -8.1%.

In the case of `CC(=O)c1csc(Nc2ccccc2Cl)n1`, the inhibition is -3%. For the compound `CN1C(=O)/C(=C/c2ccc(C(F)(F)F)cc2)Sc2ccc(C(=O)N3CCN(c4ccccn4)CC3)cc21`, the inhibition was 17.8%.

Turning to `CC(=O)/C(C#N)=C1\NC(=O)C(Cc2ccc(C)c(Cl)c2)S1` (stereo not drawn), the inhibition was 26.5%. For `COc1ccc(NC(=O)CSc2ccc(-c3sc(C)nc3C)nn2)cc1`, the inhibition is -17.2%. As for `Clc1ccc(-c2nnc(C3CCCCC3)o2)cc1`, the inhibition is 70.8% (active). Turning to `CCCN1C=CC(=C2C(=O)c3ccccc3C2=O)C=C1`, the inhibition is 97.9%. In the case of `CCSC1=NN2CCS(=O)(=O)N=C2S1`, the inhibition is 44.5% (active). For `CCOc1ccc(NC(=O)CCNS(=O)(=O)c2ccc3c(c2)oc(=O)n3C)cc1` the value was -14.8%; for `CCN(CC)C(=S)SCC(=O)c1ccccc1`, -25.7%; for `COc1cccc(CNC(=O)C(C)n2nc(C)n3c(cc4occc43)c2=O)c1` (stereo not drawn), -11.7%. The value for `Cc1cc(C(=O)CSc2n[nH]c(-c3ccccc3F)n2)c(C)n1Cc1cccs1` was 29.2%; that for `CCCCOCCCNc1ncnc2c1[nH]c1ccccc12` was 65.9% (active); that for `CCNC(=S)N1CCN(c2ccc([N+](=O)[O-])cc2)CC1` was 16%. For the compound `CS(=O)(=O)c1ccc(S(=O)CC(=O)Oc2ccc(Cl)cc2)c([N+](=O)[O-])c1` (stereo not drawn), the inhibition was 47.4% (active). Regarding `O=C(CCC(=O)Nc1ccccc1Cl)NNC(=S)Nc1ccccc1C(F)(F)F`, the inhibition was -30.7%. The value for `CCN1C(=NCC(C)C)N[C@@H](c2cccc(C(F)(F)F)c2)C(C(=O)OC)=C1C` was -18.8%. The value for `COc1ccc(C(C)=O)cc1CSc1ncccn1` was -32.9%; that for `COCCNC(=O)c1ccc(C)c(NC(=O)C2=C(C)OCCS2)c1` was -9.9%. The value for `Cc1ccc(Nc2nc(-c3cccs3)cs2)nc1` was 46% (active).

For `O=C(COc1ccccc1)NNc1c2ccccc2nc2ccccc12`, the inhibition is 40.5%. Regarding `Clc1ccccc1-c1nn2c(-c3ccncc3)nnc2s1`, the inhibition was 64.5%. Regarding `O=C(O)c1ccc(COc2ccc3c(c2)CCC3)cc1`, the inhibition was -2.9%.

For `C=C1C(=O)O[C@H]2C[C@]3(C)C([C@@H](OC(=O)/C(C)=C/C)[C@H]12)[C@](C)(O)CC[C@H]3O` (stereo partly drawn), the inhibition was 13.6%.

For `COc1cc(NC(=O)CSc2nnc(-c3cc(C)on3)o2)cc(OC)c1`, the inhibition is 9.9%.
